Screening results from PubChem BioAssay.
MLL AF4-AF9 inh: inhibitors of human MLL-AF4/AF9 interaction | AID 651704 | P42568 | actives 0.47% (n = 350,000) | inhibition, % at 10 µM | AlphaScreen, biotin-AF4 peptide binding to FLAG-AF9;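 active means every replicate reaching a set inhibition limit, whatever the replicate mean, cut at about 25% in these data; inconclusive means mean inhibition reaches that limit but some replicates miss it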;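 further: 0% = plate neutral control median and 100% = total signal loss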
RAD54 inh: blocks human RAD54 Holliday junction branch migration | FAM/BHQ fluorescence | Q92698 | inhibition, % at 10.4 µM | actives 0.14% (n = 360,000) | AID 602329;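 active means mean normalized replicate activity at least 40 and at least half of replicates scoring 40 or more; inconclusive means only one of the two criteria met; inactive means mean below 40 and under half of replicates reaching 40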;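 further: 0% = median of neutral control wells and 100% = median of positive control wells; inhibitors cause a drop in the FAM fluorescence signal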
GSIS activator: GLuc luminescence reporter in INS-1E cells, primary screen for activators of glucose-dependent secretion of insulin; INS-1E GLuc reporter insulin secretion, 2-3 h; activation, % at 16.6 µM; actives 0.61% (n = 370,000); AID 743287;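 active means lowest replicate activation of at least 40%, so every replicate reaches that level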;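 further: 0% = median of neutral control wells and 100% = median of IBMX positive control wells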
ERAP1 HTS inh: blocks human ERAP1 aminopeptidase activity; Q9NZ08; recombinant ERAP1, Leu-AMC fluorescence, 60 min; inhibition, % at 10.7 µM; actives 0.15% (n = 340,000);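 active means mean replicate inhibition of at least 30%, or all replicates individually reaching that 30% level; inactive means mean below 30% and not every replicate reaching it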;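 further: 0% = neutral control wells and 100% = L-leucinethiol positive control wells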
Target sequence (Q9NZ08 whole entry, looked up): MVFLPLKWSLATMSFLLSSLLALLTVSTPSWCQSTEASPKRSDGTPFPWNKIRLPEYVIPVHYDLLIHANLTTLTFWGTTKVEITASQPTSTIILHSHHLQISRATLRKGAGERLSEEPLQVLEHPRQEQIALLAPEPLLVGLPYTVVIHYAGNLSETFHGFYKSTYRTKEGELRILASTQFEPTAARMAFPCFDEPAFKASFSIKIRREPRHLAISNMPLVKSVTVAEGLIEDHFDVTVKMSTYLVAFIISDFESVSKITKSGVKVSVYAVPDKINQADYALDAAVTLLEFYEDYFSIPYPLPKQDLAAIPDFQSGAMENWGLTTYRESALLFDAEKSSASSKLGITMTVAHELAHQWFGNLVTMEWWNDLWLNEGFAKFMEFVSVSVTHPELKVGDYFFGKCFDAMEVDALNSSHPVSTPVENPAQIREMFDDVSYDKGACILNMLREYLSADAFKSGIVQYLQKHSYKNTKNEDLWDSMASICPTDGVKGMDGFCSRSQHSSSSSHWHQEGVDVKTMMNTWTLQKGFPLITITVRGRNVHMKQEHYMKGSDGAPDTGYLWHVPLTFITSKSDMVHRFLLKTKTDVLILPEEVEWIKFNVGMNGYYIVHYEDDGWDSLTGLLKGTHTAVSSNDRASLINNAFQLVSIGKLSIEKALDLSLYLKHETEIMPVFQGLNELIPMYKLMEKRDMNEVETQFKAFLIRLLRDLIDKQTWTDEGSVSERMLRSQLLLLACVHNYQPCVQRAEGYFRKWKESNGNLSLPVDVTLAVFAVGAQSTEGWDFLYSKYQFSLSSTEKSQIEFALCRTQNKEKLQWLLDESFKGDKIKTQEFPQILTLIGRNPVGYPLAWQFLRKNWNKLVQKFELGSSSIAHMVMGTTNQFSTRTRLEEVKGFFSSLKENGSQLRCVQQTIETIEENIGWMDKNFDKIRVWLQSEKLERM
RAD52 anneal inh: RAD52 (human) annealing inhibition; actives 0.46% (n = 360,000); recombinant RAD52 DNA annealing, FRET fluorescence; AID 651710; inhibition, % at 18.7 µM;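 active means every replicate showing at least 50% inhibition; inconclusive means mean inhibition at least 50% but not in every replicate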
PGC1a acetyl inh: lowers PGC1a acetylation signal in U2OS cells; inhibition, % at 15.6 µM; AID 651687; actives 0.17% (n = 350,000); AlphaScreen anti-acetyl-lysine; with virally co-expressed GCN5 acetyltransferase;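 active means every replicate shows inhibition of at least 40%; inconclusive means mean inhibition at least 40% but some replicate below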;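 further: 0% = neutral control wells and 100% = positive control wells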
Active calls of the source: *; ? = inconclusive; nt = not tested or not shown; ! = repeats disagree. Only some compounds are listed: those with a hit (about 1.4% of all), similar ones and a draw of the others.

SMILES	MLL AF4-AF9 inh	RAD54 inh	GSIS activator	ERAP1 HTS inh	RAD52 anneal inh	PGC1a acetyl inh
COc1cccc(S(=O)(=O)N[C@H]2CC[C@H](CC(=O)NCc3ccc(F)cc3)O[C@@H]2CO)c1	-1.2	5.0	-1.1	0.9	4.5	55.3*
COc1ccc(N=Nc2cc(C)c(O)c(CN3CCCCC3)c2)cc1	54.1*	-4.9	-15.9	6.9	-5.3	15.3
Cc1cc(C(=O)NCC(c2ccco2)N(C)C)ccc1[N+](=O)[O-] (stereo not drawn)	46.0*	13.0	0.2	-1.8	-14.6	-1.0
Fc1ccc(CO/N=C/C2=C(Cl)c3ccccc3CC2)cc1	nt	nt	nt	nt	nt	79.1*
CC(C)NC(=O)NCC[C@@H]1CC[C@@H](NS(=O)(=O)c2ccccc2)[C@@H](CO)O1	5.6	nt	9.7	-2.3	-7.2	1.1
C[C@@H]1CN([C@@H](C)CO)C(=O)c2cc(N(C)C)ccc2O[C@@H]1CN(C)Cc1ccc(Oc2ccccc2)cc1	nt	nt	-12.1	nt	nt	-6.3
COc1ccc2c3c(n(C)c2c1)[C@H](CO)N(Cc1ccccc1OC)CC31CN(C(=O)C2CC2)C1	nt	nt	-0.2	nt	nt	nt
CN1C(=O)c2cc(NC(=O)Nc3ccccc3)ccc2OC[C@@H]2O[C@H](CC(=O)O)CC[C@H]21	nt	nt	4.1	nt	nt	nt
COc1ccccc1Cn1c(=O)oc2ccccc21	-2.3	8.1	43.1*	-0.2	-7.0	nt
CC1CCN(C(=O)c2cccc(S(=O)(=O)N3CCN(c4ccccc4)CC3)c2)CC1	-2.0	nt	41.6*	-1.5	-3.5	nt
Cc1ccnc(NC(=O)c2ccc(Cl)cc2Cl)n1	-1.6	nt	12.7	0.8	-6.9	nt
O=C(C[C@H]1CC[C@@H](NS(=O)(=O)c2ccccc2)[C@@H](CO)O1)NCc1ccccc1F	-1.2	-2.1	8.2	-2.4	11.3	-49.1
O=C(C1CCCCC1)N1CC(=O)N2[C@H](CO)[C@@H](c3ccc(-c4cccnc4)cc3)[C@@H]2C1	-0.5	nt	7.9	-0.4	-7.5	4.3
Cn1cc(Br)c(C(=O)NNC(=O)c2ccccc2)n1	nt	-0.9	42.0*	nt	nt	nt
CCC(=O)Nc1ccc2c(c1)C(=O)N(C)C[C@H](OC)[C@H](C)CN(C(=O)CN1CCOCC1)[C@@H](C)CO2	nt	nt	-8.2	nt	nt	-12.1
COCCNc1ncnc2c1ncn2[C@H]1CN(Cc2cc(OC)c(OC)c(OC)c2)C[C@@H](CO)O1	-0.9	1.5	nt	-5.7	-10.8	-3.5
CO[C@H]1CN(C)C(=O)c2ccc(NS(=O)(=O)c3ccc(-c4ccccc4)cc3)cc2OC[C@H](C)NC[C@@H]1C	-1.0	nt	-2.9	-2.3	14.9	4.3
c1ccc(-c2nn3c(-c4ccccc4)nnc3s2)cc1	nt	1.4	nt	nt	nt	4.1
O=C(CS(=O)c1ccc(C(F)(F)F)cc1[N+](=O)[O-])Oc1ccc(Cl)cc1 (stereo not drawn)	nt	-5.3	nt	nt	nt	-2.2
CC(C)[C@H]1CC=CC[C@H](C)Oc2ccccc2C(=O)N(C)[C@@H](C)C(=O)N1 (mixture of isomers)	nt	nt	21.9	nt	nt	nt
CC(C)C[C@H]1CN(CCCC[C@H]2CNC(=O)C(=O)N2CC2CCCCC2)C(=O)C(=O)N1Cc1ccccc1	26.5*	nt	-6.9	-3.7	-2.2	nt
COc1cc(/C=C(/C#N)C(=O)NCCCc2ccccc2)ccc1OCC(=O)O	5.0	-1.9	3.2	35.3*	-13.4	-10.2
COc1ccc(NC(=O)CSc2nnc3ccc(-c4cccnc4)nn23)c(OC)c1	3.4	-8.6	69.9*	-0.3	-8.0	nt
COc1ccc(NC(=O)N2CCCCN3[C@H](CO)[C@H](c4ccc(C5=CCCC5)cc4)[C@@H]3C2)cc1	-5.7	-0.9	nt	7.5	4.3	-5.7
CN(C)CC(=O)N1CCCCN2[C@@H](CO)[C@H](c3ccc(/C=C/c4ccccc4)cc3)[C@@H]2C1	-2.1	30.7	11.5	0.2	68.8*	-57.5
SMILES	MLL AF4-AF9 inh	RAD54 inh	GSIS activator	ERAP1 HTS inh	RAD52 anneal inh	PGC1a acetyl inh
O=S(=O)(c1ccc(Cl)nc1)N1CCc2ccccc21	-0.6	-5.4	54.0*	-0.2	-6.9	-1.4
CO[C@H]1/C=C/O[C@@]2(C)Oc3c(C)c(O)c4c(O)c(c(C=NN5CCN(C)CC5)c(O)c4c3C2=O)NC(=O)/C(C)=C\C=C\[C@H](C)[C@H](O)[C@@H](C)[C@@H](O)[C@@H](C)[C@H](OC(C)=O)[C@@H]1C	31.2*	-5.9	nt	-2.9	-32.5	nt
CCCCn1c(=O)n(C)c(=O)c2c3c(sc21)COC(C)(C)C3	nt	-2.2	44.9*	nt	nt	1.3
Cc1cc(/C=C2\C(=N)N3N=C(C(C)C)SC3=NC2=O)c(C)n1Cc1ccccc1	-0.6	-7.8	nt	nt	-22.7	48.5*
CC[n+]1ccccc1/C=C1\Sc2ccc(C)cc2N1C	-1.0	28.0	-59.9	74.2*	20.4	nt
C[C@@H]1CCCCO[C@H](CN(C)Cc2ccncc2)[C@H](C)CN([C@H](C)CO)C(=O)c2cc(NC(=O)c3ccncc3)ccc2O1	-3.8	0.1	13.3	-0.6	-5.7	3.7
CC(C)CC(=O)Nc1nnc(SCC(=O)NC2CCCC2)s1	-1.4	-4.7	120.9*	-0.4	-4.6	2.4
Cc1cccn2c(=O)c3cc(C(=O)NCc4ccco4)c(=N)n(C4CCCCC4)c3nc12	nt	32.4	nt	nt	nt	nt
C[C@@H]1CN([C@H](C)CO)C(=O)CCCn2nncc2CO[C@@H]1CN(C)Cc1ccncc1	nt	nt	2.2	nt	nt	-5.1
Cc1ccc(NC(=O)c2cccs2)cc1NC(=O)c1ccccc1Cl	-3.1	5.4	167.1*	3.9	-5.8	12.6
O=C1Nc2ccccc2N=C(c2ccccc2)C1N(Cc1ccc(F)cc1)C(=O)c1cccnc1 (stereo not drawn)	3.6	10.0	-11.6	15.9	-15.3	40.5*
CCC(C)Nc1nc(N)c([N+](=O)[O-])c(NCCO)n1 (stereo not drawn)	nt	nt	70.7*	-5.1	-18.1	nt
CC(O)CN=c1cc(-c2ccccc2)oc2ccc(Cl)cc12 (stereo not drawn)	nt	67.0*	12.1	-0.7	31.1	nt
Fc1ccc2cnc(CCO[C@H]3CCCCO3)cc2c1	49.3*	16.6	-1.3	0.9	-7.0	5.9
CN1CCCCCC1C(=O)N1CCC(N2CCC(C(=O)N3CCOCC3)CC2)CC1 (stereo not drawn)	10.6	-0.7	49.4*	-1.0	-15.8	-5.8
COc1ccc2c3c(n(C)c2c1)[C@H](CO)N(C(=O)CN1CCOCC1)CC31CCN(C(=O)CC2CC2)CC1	nt	nt	10.1	nt	nt	nt
O=C(O)CN1C(=O)/C(=C\c2ccccc2OCc2ccc(F)cc2)SC1=S	-0.3	12.6	13.6	32.3*	-16.7	-8.5
O=C(C[C@@H]1CC[C@@H](NC(=O)C2CCOCC2)[C@@H](CO)O1)Nc1ccc(-c2ccccc2)cc1	-0.3	-5.7	5.6	-4.3	-1.1	-6.9
CC1(C)Oc2ccc3ccc(=O)oc3c2-c2cn[nH]c21	nt	-0.2	nt	nt	nt	-17.1
COc1cccc(CNc2nc3cc(-c4ccc(C(=O)N5CCN(C)CC5)cc4)sc3c(=O)n2C)c1	1.8	17.9	1.8	-1.4	19.9	nt
